Results: PubChem BioAssay
Activity calls are given as the source filed them.

Target: NADPH oxidase 2 (Homo sapiens) (UniProt P04839)
Assay: NOX2-dependent H2O2 signal modulators, primary screen, NOX inhibitor project, cell-based, HEK293-NOX2, PMA-stimulated, Amplex Red fluorescence (AID 1159); also: test concentration not given here
Details: 45 min, higher = more signal, called active from +8 up or from −8 down

Chain of NADPH oxidase 2 (Homo sapiens) (P04839 whole entry, looked up): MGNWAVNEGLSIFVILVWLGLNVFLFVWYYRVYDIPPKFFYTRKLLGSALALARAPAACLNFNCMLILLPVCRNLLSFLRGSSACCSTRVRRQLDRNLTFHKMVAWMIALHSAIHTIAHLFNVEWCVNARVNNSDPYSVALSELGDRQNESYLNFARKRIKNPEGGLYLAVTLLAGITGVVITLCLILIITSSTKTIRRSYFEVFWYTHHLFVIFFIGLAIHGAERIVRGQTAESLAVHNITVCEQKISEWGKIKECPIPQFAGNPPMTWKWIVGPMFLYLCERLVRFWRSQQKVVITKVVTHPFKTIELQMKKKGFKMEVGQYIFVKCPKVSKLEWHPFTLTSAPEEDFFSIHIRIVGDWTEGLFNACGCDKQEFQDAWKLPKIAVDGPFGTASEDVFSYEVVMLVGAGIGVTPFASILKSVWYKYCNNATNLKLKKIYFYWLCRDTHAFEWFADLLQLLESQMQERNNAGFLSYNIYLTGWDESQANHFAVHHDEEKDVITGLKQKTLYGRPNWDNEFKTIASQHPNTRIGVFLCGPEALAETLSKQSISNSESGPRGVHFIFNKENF

z-score, inactive:
CCOC(=O)[C@H](Cc1ccccc1)NC(=O)CCC1CC(OC(=O)NCc2cccc3ccccc23)CC2(CCCC(COC(=O)NCc3cccc(C(F)(F)F)c3)O2)O1 (stereo partly drawn) 0.402, COC(=O)CC=C[C@@H](C)[C@@H](C=NOC(C)CN1CCCc2nc(C)c(C)cc21)OC (stereo partly drawn) -0.0618, COC(=O)[C@@H]1CC[C@H](C)[C@@H](c2ccc(C)cc2)N1C(=O)c1ccc(C=NO[C@H](C)c2cn([C@H](CO)Cc3ccccc3)nn2)cc1 -0.0504, CO[C@@H]1C=CCC(=O)N[C@@H](C)C(=O)OC[C@@H](OC)[C@H](C)CCCC(=O)OC[C@H]1C 0.57, COc1ccc(O[C@H]2C=C[C@@H](c3ccccc3)O[C@@H]2CON=C(C)C)cc1 -0.254, CCOC(=O)[C@H](CC(C)C)NC(=O)CCC1CC(OC(=O)NCc2cccc3ccccc23)CC2(CCCC(COC(=O)NCCOC)O2)O1 (stereo partly drawn) 1.05, CCCCC#C[C@@H]1C=C[C@H](Oc2ccc(C(=O)OC)cc2)[C@@H](COC(=O)OCC)O1 1.82, Cc1ccc(S(=O)(=O)n2c3ccccc3c3nnc(C(=O)c4ccccc4)nc32)cc1 -0.0413, COc1ccc(O[C@H]2C=C[C@@H](c3ccccc3)O[C@@H]2CON=CC[C@@H]2C=C[C@H](OC(C)=O)[C@@H](COC(C)=O)O2)cc1 -0.279, O=C(NN=C1C[C@@H](O)[C@@H](O)[C@@H]2[C@@H]3C(=O)N(Cc4ccccc4)C(=O)[C@@H]3CC[C@@H]12)OCc1ccccc1 -1.23, COc1ccc(O[C@H]2C=C[C@@H](c3ccccc3)O[C@@H]2COC(=O)CCC(C)=NO[C@@H]2O[C@H](COC(C)=O)[C@@H](OC(C)=O)[C@H](OC(C)=O)[C@H]2OC(C)=O)cc1 1.08, CO[C@H]1COC(=O)CC=C[C@H](C)[C@@H](OC)COC(=O)[C@@H](C)NC(=O)CC=C[C@@H]1C -0.22, CC(C)[C@@H](OCc1ccccc1)[C@H](C)C=NOC[C@@H](O)COCc1ccco1 -0.0623, CCCCC#C[C@@H]1C=C[C@H](OC(C)=O)[C@@H](COC(C)=O)O1 -2.78, CO[C@@H]1COC(=O)[C@@H](C)COC(=O)[C@@H](C)NC(=O)CC=C[C@@H]1C -0.675, C[C@H]1Cc2c(COc3ccccc3)nc3c(c2CO1)CN(CCOc1ccccc1)CC3 0.539, CCCNC(=O)OC[C@H]1O[C@H](CCON=C(C)CCC(=O)OC[C@H]2O[C@H](c3ccccc3)C=C[C@@H]2Oc2ccc(OC)cc2)C=C[C@@H]1Oc1ccc(OC)cc1 -0.245, CCOC(=O)NN=C1C[C@@H](O)[C@@H](O)[C@@H]2[C@@H]3C(=O)N(C(C)(C)C)C(=O)[C@@H]3CC[C@H]12 -1.89, C[C@@H](ON=C1[C@H]2CCn3c(=O)n(-c4ccccc4)c(=O)n3[C@H]2[C@H](O)[C@@H]2O[C@H]12)c1cn([C@@H]2COC[C@H]2O)nn1 -0.183, COc1ccc(COC(=O)NN=C2C[C@@H](O)[C@@H](O)[C@@H]3[C@@H]4C(=O)N(C5CCCCC5)C(=O)[C@@H]4CC[C@H]23)cc1 -0.248, CC(=O)OC[C@H]1O[C@H](C#Cc2ccccc2)C=C[C@@H]1OC(C)=O 1.61, O=C1CCCC=C1C(CCc1ccccc1)OC(=O)c1ccc(Br)cc1 (stereo not drawn) 1.36, CCN1C(=O)[C@@H]2[C@H]3C(=CC[C@@H]2C1=O)C1(OCCCO1)[C@H]1O[C@H]1[C@H]3O 0.104, O=C1[C@H]2[C@H]3[C@H](O)[C@H](O)CC(=NOCc4ccccc4)[C@@H]3CC[C@H]2C(=O)N1C[C@@H]1CCCO1 0.434, COC(=O)[C@H]1O[C@@H](c2c(OC)c(OC)c(C)c(OC)c2OC)[C@H](C)[C@@H](O)[C@H]1C 0.933, C#CCCCON=C1C[C@@H](O)[C@@H](O)[C@@H]2[C@@H]3C(=O)N(C(C)(C)C)C(=O)[C@@H]3CC[C@H]12 -0.722, C=CC[C@@H]1C=C[C@H](ON=C(C)CCN2CCc3nc(-c4ccccc4)c(-c4ccccc4)cc3C2)[C@@H](CO)O1 -2.79, CC(C)=CCCC(C)=CCON=C1C[C@@H](O)[C@@H](O)[C@@H]2[C@@H]3C(=O)N(Cc4ccccc4)C(=O)[C@@H]3CC[C@H]12 1.51
